# Test results taken from PubChem BioAssay (EPA / NIEHS).
# “And” between values parts separate entries of the source, which are not always exact repeats. Equal values may be shown once. Inconclusive results are not listed. The source holds several records for some structures; these can differ, active in one and inactive in another. The source made the active and inactive calls. How the source made its calls, unless noted: active means hit-call score of the fitted dose curve at least 0.9, where 1 is the maximum; inconclusive means response in the unintended direction; inactive means score below 0.9.
# Columns and labels:
# [1] = target: Estrogen receptor beta (Homo sapiens) (UniProt Q92731); assay: OT_ER_ERbERb_1440: Odyssey Thera (OT) 24-hour HEK293T Protein-Complementation Assay for Estrogen Receptor-beta/-beta Homodimer (AID 2283380);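 further: fluorescence gain from ER beta LBD homodimer complementation read by laser scanning cytometry; scored as signal increase over DMSO baseline for both agonists and antagonists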
# Chain of Estrogen receptor beta (Homo sapiens) (Q92731 whole entry, looked up, the tested form may be a part): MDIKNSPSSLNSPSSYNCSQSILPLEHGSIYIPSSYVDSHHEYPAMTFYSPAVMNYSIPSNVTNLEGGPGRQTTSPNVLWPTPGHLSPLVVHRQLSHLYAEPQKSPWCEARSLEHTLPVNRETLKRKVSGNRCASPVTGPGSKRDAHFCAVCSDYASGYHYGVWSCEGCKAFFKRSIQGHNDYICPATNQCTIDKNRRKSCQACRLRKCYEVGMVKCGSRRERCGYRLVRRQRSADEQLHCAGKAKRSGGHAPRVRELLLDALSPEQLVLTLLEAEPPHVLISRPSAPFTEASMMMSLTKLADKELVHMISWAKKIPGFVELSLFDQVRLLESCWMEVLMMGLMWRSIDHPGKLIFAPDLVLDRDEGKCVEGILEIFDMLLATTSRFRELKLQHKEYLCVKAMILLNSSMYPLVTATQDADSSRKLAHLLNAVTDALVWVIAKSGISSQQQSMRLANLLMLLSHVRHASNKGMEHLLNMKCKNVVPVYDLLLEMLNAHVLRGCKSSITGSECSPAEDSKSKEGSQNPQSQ
# In short: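 Fluorescence increase, nuclear for agonists or whole-cell for antagonists, relative to DMSO vehicle, quantified by laser scanning cytometer after fixation and Draq5 staining. Readout from 24 h treatment of HEK293T cells carrying complementation-paired ER beta LBD (aa 310-547).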
# [2] = target: Estrogen receptor (Homo sapiens) (UniProt P03372); assay: OT_ERa_GFPERaERE_0480: Odyssey Thera (OT) 8-hour HeLa Transcription Induction Assay for Estrogen Receptor (AID 2283381; active means hit-call score of the fitted dose curve at least 0.9, where 1 is the maximum; inactive means score below 0.9)
# Chain of Estrogen receptor (Homo sapiens) (P03372 whole entry, looked up): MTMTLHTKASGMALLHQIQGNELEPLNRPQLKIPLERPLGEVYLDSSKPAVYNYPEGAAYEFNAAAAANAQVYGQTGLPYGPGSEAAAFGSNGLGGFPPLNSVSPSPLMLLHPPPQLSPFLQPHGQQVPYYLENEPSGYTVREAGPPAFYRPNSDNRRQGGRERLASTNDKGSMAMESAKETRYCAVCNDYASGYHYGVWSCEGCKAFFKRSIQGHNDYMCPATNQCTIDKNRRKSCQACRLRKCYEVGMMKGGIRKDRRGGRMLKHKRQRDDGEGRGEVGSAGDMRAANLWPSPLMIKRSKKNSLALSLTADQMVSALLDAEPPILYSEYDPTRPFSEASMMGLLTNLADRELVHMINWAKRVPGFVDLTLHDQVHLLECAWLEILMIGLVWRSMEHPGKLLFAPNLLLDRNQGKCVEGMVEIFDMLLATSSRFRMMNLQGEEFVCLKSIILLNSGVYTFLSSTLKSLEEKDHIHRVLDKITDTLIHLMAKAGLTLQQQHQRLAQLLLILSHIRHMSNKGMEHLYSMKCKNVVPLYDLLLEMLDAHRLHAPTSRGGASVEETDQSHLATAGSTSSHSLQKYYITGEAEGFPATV
# In short: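 An 8 h HeLa transcription-induction format with a GFP reporter under ERE control, read by fluorescence microscopy; single endpoint fitted positively with DMSO as baseline.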
# [3] = target: Estrogen receptor (Homo sapiens) (UniProt P03372); assay: OT_ERa_GFPERaERE_0120: Odyssey Thera (OT) 2-hour HeLa Transcription Induction Assay for Estrogen Receptor (AID 2283382)
# In short: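 Two-hour compound treatment of HeLa cells preceded microscopy imaging of an inducible fluorescent reporter. Image-based quantification gave one endpoint, analysed for signal increase relative to DMSO controls.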
# [4] = target: Bile acid receptor (Homo sapiens) (UniProt Q96RI1); assay: OT_FXR_FXRSRC1_0480: Odyssey Thera (OT) 8-hour HEK293T Protein-Complementation Assay for Farnesoid X receptor/SRC-1 Co-activator (AID 2283383)
# Chain of Bile acid receptor (Homo sapiens) (Q96RI1 whole entry, looked up): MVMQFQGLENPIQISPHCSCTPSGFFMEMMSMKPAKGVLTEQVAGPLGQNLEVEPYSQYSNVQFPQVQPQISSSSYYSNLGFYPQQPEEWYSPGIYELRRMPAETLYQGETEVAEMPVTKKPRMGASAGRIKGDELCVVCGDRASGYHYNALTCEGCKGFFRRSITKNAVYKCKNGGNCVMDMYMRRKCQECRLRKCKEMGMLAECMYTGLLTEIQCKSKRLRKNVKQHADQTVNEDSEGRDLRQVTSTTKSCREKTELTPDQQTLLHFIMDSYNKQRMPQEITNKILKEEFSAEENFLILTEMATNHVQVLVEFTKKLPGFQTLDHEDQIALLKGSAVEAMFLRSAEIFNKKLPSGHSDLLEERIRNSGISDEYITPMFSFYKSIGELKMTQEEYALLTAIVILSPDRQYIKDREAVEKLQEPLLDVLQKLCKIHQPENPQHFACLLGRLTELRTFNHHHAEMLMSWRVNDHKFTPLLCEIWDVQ
# In short: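 Readings were taken 8 h after dosing HEK293T cells in a split-reporter complementation format pairing FXR with SRC-1. Increased fluorescence relative to DMSO-treated wells defined activity.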
# [5] = target: Bile acid receptor (Homo sapiens) (UniProt Q96RI1); assay: OT_FXR_FXRSRC1_1440: Odyssey Thera (OT) 24-hour HEK293T Protein-Complementation Assay for Farnesoid X receptor/SRC-1 Co-activator (AID 2283384)
# In short: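 Single endpoint, analysed for increased fluorescence against DMSO controls. HEK293T cells carrying FXR and SRC-1 linked to complementary reporter halves were exposed to chemicals for 24 h before reading.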
# [6] = target: Retinoic acid receptor RXR-alpha (Homo sapiens) (UniProt P19793); assay: OT_NURR1_NURR1RXRa_0480: Odyssey Thera (OT) 8-hour HEK293T Protein Complementation Assay for Nurr1/retinoid X receptor (RXR) (AID 2283385)
# Chain of Retinoic acid receptor RXR-alpha (Homo sapiens) (P19793 whole entry, looked up, the tested form may be a part): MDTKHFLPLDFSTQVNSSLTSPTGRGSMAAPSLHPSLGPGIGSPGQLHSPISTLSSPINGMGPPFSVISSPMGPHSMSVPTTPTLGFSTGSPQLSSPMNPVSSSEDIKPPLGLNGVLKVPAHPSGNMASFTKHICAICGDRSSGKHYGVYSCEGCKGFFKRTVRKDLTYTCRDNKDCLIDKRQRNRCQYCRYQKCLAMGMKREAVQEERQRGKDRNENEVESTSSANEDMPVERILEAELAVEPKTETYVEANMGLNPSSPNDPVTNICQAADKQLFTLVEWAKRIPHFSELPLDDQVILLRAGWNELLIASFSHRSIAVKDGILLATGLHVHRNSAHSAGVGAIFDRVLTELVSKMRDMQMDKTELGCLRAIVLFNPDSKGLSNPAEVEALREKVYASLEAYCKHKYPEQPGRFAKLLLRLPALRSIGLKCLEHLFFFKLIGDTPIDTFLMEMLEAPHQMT
# In short: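 Gain in fluorescent complementation signal over DMSO, measured 8 hours after chemical dosing of human kidney HEK293T cells, indicated enhanced Nurr1–RXRα association.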
# [7] = target: Retinoic acid receptor RXR-alpha (Homo sapiens) (UniProt P19793); assay: OT_NURR1_NURR1RXRa_1440: Odyssey Thera (OT) 24-hour HEK293T Protein Complementation Assay for Nurr1/retinoid X receptor (RXR) (AID 2283386)
# In short: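 Cell-based binding reporter: HEK293T cells, 24 h exposure, fluorescence-detected fragment complementation, DMSO as baseline.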
# [8] = target: Peroxisome proliferator-activated receptor gamma (Homo sapiens) (UniProt P37231); assay: OT_PPARg_PPARgSRC1_0480: Odyssey Thera (OT) 8-hour Protein-Complementation Assay for Peroxisome Proliferator-activated Receptor Gamma / SRC-1 Co-activator (AID 2283387);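 further: nuclear to cytoplasmic split Venus YFP fluorescence ratio reporting PPARg SRC-1 interaction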
# Chain of Peroxisome proliferator-activated receptor gamma (Homo sapiens) (P37231 whole entry, looked up, the tested form may be a part): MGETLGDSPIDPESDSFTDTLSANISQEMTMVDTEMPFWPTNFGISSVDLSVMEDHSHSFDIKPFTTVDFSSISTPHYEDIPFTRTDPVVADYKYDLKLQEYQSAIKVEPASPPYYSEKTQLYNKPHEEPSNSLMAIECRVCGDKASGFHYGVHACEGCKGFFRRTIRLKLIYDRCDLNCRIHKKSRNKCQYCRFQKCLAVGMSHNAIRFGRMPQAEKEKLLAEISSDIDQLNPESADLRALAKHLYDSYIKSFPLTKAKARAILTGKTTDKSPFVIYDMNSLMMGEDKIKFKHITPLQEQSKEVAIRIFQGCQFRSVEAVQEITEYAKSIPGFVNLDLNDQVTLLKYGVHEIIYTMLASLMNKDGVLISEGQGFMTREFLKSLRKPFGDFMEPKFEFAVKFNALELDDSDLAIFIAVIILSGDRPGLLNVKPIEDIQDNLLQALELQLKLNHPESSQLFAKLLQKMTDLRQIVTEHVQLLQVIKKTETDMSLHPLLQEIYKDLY
# In short: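 Read-out: 488 nm N/C fluorescence ratio from complemented Venus YFP fragments, ≥350 cells per image, gain-of-signal fitted against DMSO baseline. Fusions of PPARg/SRC-1 with IFP1/IFP2 expressed transiently in HEK293T; compounds applied 8 h.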
# [9] = target: Peroxisome proliferator-activated receptor gamma (Homo sapiens) (UniProt P37231); assay: OT_PPARg_PPARgSRC1_1440: Odyssey Thera (OT) 24-hour Protein-Complementation Assay for Peroxisome Proliferator-activated Receptor Gamma/ SRC-1 Co-activator (AID 2283388);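 further: nuclear to cytoplasmic ratio of reconstituted Venus YFP fluorescence in fixed imaged cells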
# In short: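 Protein-fragment complementation between PPARg and coactivator SRC-1 was measured by fluorescence imaging in transiently transfected HEK293T cells after 24 h treatment. Signal was quantified as N/C ratio in the 488 nm channel, with DMSO as negative control.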
# [10] = CEETOX_H295R_11DCORT: CeeTox H295R High-throughput Steroidogenesis Assay for 11-Deoxycortisol (11DCORT) (AID 2283432; active means hit-call score of the fitted dose curve at least 0.9, where 1 is the maximum; inactive means score below 0.9;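 further: 11-deoxycortisol secreted into the medium measured by LC-MS/MS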); conditions: actives raise or lower the signal
# In short: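 H295R cells; 10 uM forskolin prestim 48 h; compound in 0.1% DMSO 48 h; media extracted with MTBE; 11-deoxycortisol by LC-MS/MS, 7-point standard curve; gain/loss vs DMSO baseline; viability by MTT in same wells.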
# [11] = CEETOX_H295R_OHPREG: CeeTox H295R High-throughput Steroidogenesis Assay for OH-Pregnenolone (OHPREG) (AID 2283434; active means hit-call score of the fitted dose curve at least 0.9, where 1 is the maximum; inactive means score below 0.9); conditions: actives raise or lower the signal
# In short: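 Secreted 17alpha-hydroxypregnenolone measured by HPLC-MS/MS after liquid-liquid extraction. Human adrenal H295R cells received 48 h forskolin (10 uM) stimulation before 48 h chemical exposure at 0.1% final DMSO; MTT viability in same wells; bidirectional fit against DMSO.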
# [12] = CEETOX_H295R_OHPROG: CeeTox H295R High-throughput Steroidogenesis Assay for OH-Progesterone (OHPROG) (AID 2283435; active means hit-call score of the fitted dose curve at least 0.9, where 1 is the maximum; inactive means score below 0.9;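 further: 17alpha-hydroxyprogesterone secreted into medium measured by HPLC-MS/MS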); conditions: actives raise or lower the signal
# In short: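 Human adrenocortical H295R cells, passage 10 or lower, were treated with chemical for 48 h after forskolin priming, and hormone output in the medium was quantified by LC-MS/MS.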
# [13] = CEETOX_H295R_ANDR: CeeTox H295R High-throughput Steroidogenesis Assay for Androstenedione (ANDR) (AID 2283436; active means hit-call score of the fitted dose curve at least 0.9, where 1 is the maximum; inactive means score below 0.9); conditions: actives raise or lower the signal
# In short: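 Medium from 48 h chemical-treated H295R adrenal cells was extracted with MTBE and androstenedione measured by LC-MS/MS. Activity was fit in both directions relative to DMSO. Cytotoxic concentrations were re-tested after dilution until MTT viability reached ≥70%.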
# [14] = CEETOX_H295R_CORTIC: CeeTox H295R High-throughput Steroidogenesis Assay for Corticosterone (CORTIC) (AID 2283437; active means hit-call score of the fitted dose curve at least 0.9, where 1 is the maximum; inactive means score below 0.9); conditions: actives raise or lower the signal
# In short: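 Medium corticosterone was quantified by tandem mass spectrometry following 48 hours of chemical exposure (0.1% DMSO) in human H295R cells previously stimulated 48 hours with 10 uM forskolin. Viability checked by MTT; chemicals diluted and retested when viability fell below 70%.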
# [15] = CEETOX_H295R_CORTISOL: CeeTox H295R High-throughput Steroidogenesis Assay for Cortisol (AID 2283438; active means hit-call score of the fitted dose curve at least 0.9, where 1 is the maximum; inactive means score below 0.9;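 further: cortisol secreted into medium quantified by LC-MS/MS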); conditions: actives raise or lower the signal
# In short: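 Steroidogenesis in H295R, per modified OECD 456: 48 h forskolin (10 uM), then 48 h exposure, 0.1% DMSO. Cortisol by extraction and tandem MS; viability by MTT (570/650 nm); cytotoxic chemicals diluted and re-tested.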
# [16] = CEETOX_H295R_DOC: CeeTox H295R High-throughput Steroidogenesis Assay for DOC (AID 2283439; active means hit-call score of the fitted dose curve at least 0.9, where 1 is the maximum; inactive means score below 0.9); conditions: actives raise or lower the signal
# In short: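 H295R, fsk 10 uM ×48 h pre, cmpd ×48 h (0.1% DMSO). Media → MTBE extr. → LC-MS/MS, DOC. Bidirectional fit vs DMSO; MTT viability same wells, re-test diluted if <70%.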
# [17] = CEETOX_H295R_ESTRADIOL: CeeTox H295R High-throughput Steroidogenesis Assay for Estradiol (AID 2283440; active means hit-call score of the fitted dose curve at least 0.9, where 1 is the maximum; inactive means score below 0.9;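 further: estradiol secreted into medium quantified by LC-MS/MS after dansyl derivatisation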); conditions: actives raise or lower the signal
# In short: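 Estradiol secreted into the medium was measured by tandem mass spectrometry after liquid-liquid extraction and dansylation. Human H295R cells had been forskolin-primed (10 uM, 48 h) before a 48 h chemical exposure with 0.1% DMSO.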
# [18] = CEETOX_H295R_ESTRONE: CeeTox H295R High-throughput Steroidogenesis Assay for Estrone (AID 2283441; active means hit-call score of the fitted dose curve at least 0.9, where 1 is the maximum; inactive means score below 0.9;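 further: estrone secreted into medium measured by LC-MS/MS after dansyl derivatization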); conditions: actives raise or lower the signal
# In short: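 Forskolin-stimulated H295R cells are treated 48 h with chemical, and estrone in the medium is measured by LC-MS/MS. Activity is fitted in both directions relative to DMSO controls, with chemicals diluted until MTT viability reaches at least 70%.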
# [19] = CEETOX_H295R_PROG: CeeTox H295R High-throughput Steroidogenesis Assay for Progesterone (PROG) (AID 2283442; active means hit-call score of the fitted dose curve at least 0.9, where 1 is the maximum; inactive means score below 0.9;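 further: human H295R adrenal cells primed with 10 µM forskolin before dosing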); conditions: actives raise or lower the signal
# In short: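 Steps: seed H295R cells and let them adhere overnight; prime 48 h with 10 uM forskolin; dose with compound in DMSO at 0.1% final for 48 h; extract medium steroids with MTBE; measure progesterone by LC-MS/MS. MTT viability was run in the same wells.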
# [20] = read-out: Tumor necrosis factor receptor superfamily member 6 (Homo sapiens) (UniProt P25445); assay: LTEA_HepaRG_FAS: Life Technologies and Expression Analysis (LTEA) Assay for Fas cell surface death receptor (FAS) using HepaRG (AID 2283447; active means hit-call score of the fitted dose curve at least 0.9, where 1 is the maximum; inactive means score below 0.9); conditions: mRNA level, 48 h; actives raise or lower the signal
# In short: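 FAS transcript level was measured by TaqMan qRT-PCR against three housekeeping genes after 48 h chemical exposure. Cells were HepaRG, 0.5% DMSO vehicle, with a top concentration of 100 uM and half-log dilutions over eight points, in duplicate.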
compound,measurement,setting,value
Nc1cccc2c(N)cccc12,outcome,[1],inactive
same,outcome,[2],inactive
same,outcome,[3],inactive
same,outcome,[4],inactive
same,outcome,[5],inactive
same,outcome,[6],inactive
same,outcome,[7],inactive
same,outcome,[8],inactive
same,outcome,[9],inactive
same,AC50,[10],5 µM (active)
same,outcome,[11],inactive
same,AC50,[12],1.78 µM (active)
same,outcome,[13],inactive
same,outcome,[14],inactive
same,AC50,[15],5 µM (active)
same,AC50,[16],2.73 µM (active)
same,outcome,[17],inactive
same,outcome,[18],inactive
same,AC50,[19],2.44 µM (active)
same,outcome,[20],inactive
CCCCC(CC)COC(=O)CCCCC(=O)OCc1ccccc1 (centres undefined),outcome,[1],inactive
same,outcome,[2],inactive
same,outcome,[3],inactive
same,outcome,[5],inactive
same,outcome,[6],inactive
same,outcome,[7],inactive
same,outcome,[8],inactive
same,outcome,[9],inactive
same,outcome,[20],inactive
CC(C)(C)c1cc(C(C)(C)C)c(O)c(C(C)(C)C)c1,AC50,[1],66.3 µM (active)
same,outcome,[2],inactive
same,outcome,[3],inactive
same,AC50,[5],92.6 µM (active)
same,AC50,[6],84.3 µM (active) and 77.2 µM (active)
same,AC50,[7],85 µM (active)
same,outcome,[8],inactive
same,outcome,[9],inactive
same,outcome,[20],inactive
CCN(CC)CCNc1ccc(CNC=O)c2sc3ccc(OC)cc3c(=O)c12,outcome,[1],inactive
same,outcome,[2],inactive
same,AC50,[3],20.2 µM (active)
same,AC50,[5],11.9 µM (active)
same,AC50,[6],11.4 µM (active) and 11.9 µM (active)
same,AC50,[7],11.7 µM (active) and 11.8 µM (active)
same,outcome,[8],inactive
same,outcome,[9],inactive
same,outcome,[20],inactive
NC(=O)N1C(=O)C(C(=O)c2cc(Cl)cs2)c2cc(F)c(Cl)cc21 (centres undefined),outcome,[1],inactive
same,outcome,[2],inactive
same,outcome,[3],inactive
same,AC50,[5],81.9 µM (active)
same,AC50,[6],13.2 µM (active)
same,outcome,[6],inactive
same,AC50,[7],32.9 µM (active)
same,outcome,[7],inactive
same,outcome,[8],inactive
same,outcome,[9],inactive
same,outcome,[20],inactive
CN(C)C=O,outcome,[1],inactive
same,outcome,[2],inactive
same,outcome,[3],inactive
same,outcome,[5],inactive
same,outcome,[6],inactive
same,outcome,[7],inactive
same,outcome,[8],inactive
same,outcome,[9],inactive
same,outcome,[20],inactive
CC[C@H](C)[C@@H](C(=O)O)n1sc2ccccc2c1=O,outcome,[1],inactive
same,outcome,[2],inactive
same,outcome,[3],inactive
same,outcome,[6],inactive
same,outcome,[7],inactive
same,outcome,[8],inactive
same,outcome,[9],inactive
same,outcome,[20],inactive
OCCC(F)(F)C(F)(F)C(F)(F)C(F)(F)C(F)(F)C(F)(F)F,outcome,[1],inactive
same,outcome,[2],inactive
same,AC50,[3],11.6 µM (active)
same,outcome,[5],inactive
same,outcome,[6],inactive
same,outcome,[7],inactive
same,outcome,[8],inactive
same,outcome,[9],inactive
same,outcome,[20],inactive
